Nrf2 ARE act = Nrf2 pathway activation | AID 624171 | AREc32 ARE-luciferase reporter (MCF7-derived line), luminescence, 24 h | actives 0.31% (n = 410,000) | Potency, µM (top dose mostly 46.1 µM), without a hit: top-dose activation, hits mostly activators; also: % of control where 0% means no effect; nearly all actives have a fitted effect of over 65% in size
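Quantitative high-throughput format: AREc32 reporter cells, 1000 per well, received compound by pin transfer and were incubated 24 hr at 37 deg C, 5% CO2, before Steady-Glo luminescence detection.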
ATXN viability = cell viability loss in ATXN counter-screen; S2 cells (HEK-293 line with an ATXN2-luciferase reporter) viability, CellTiter-Fluor protease fluorescence, 24 h; Potency, µM (titrated, usually from 56.7 µM), hits mostly cytotoxic; actives 0.49% (n = 400,000); also: nearly all actives have a fitted effect of over 40% in size
Nrf2 block = inhibitors of Nrf2 signaling; Potency, µM (titrated, usually from 46 µM), inactives show at the top dose activity change, negative = inhibition, most hits filed as inhibitors; A549 ARE-Fluc reporter, luciferase luminescence, 18-24 h; actives 2.1% (n = 360,000); also: % is scaled to controls: 0 for no effect and ±100 for the full control effect; nearly all actives have a fitted effect of over 60% in size
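Cells were seeded and rested 2 h, then exposed to compounds for 18-24 h. CellTiter-Fluor was read first as a viability measure. BugLite was added 15 min before the final luminescent read of ARE-luciferase activity in A549 cells.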
A549 tox = kills or reduces viability of A549 cells in Nrf2 counter-screen. actives 0.16% (n = 390,000). AID 504648. A549 ARE-Fluc cells, CellTiter-Fluor viability, 18-24 h. Potency, µM (top dose mostly 46 µM), for inactives: top-dose activity change, negative = cytotoxicity, usual class: inhibitors; also: % is scaled to controls: 0 for no effect and ±100 for the full control effect
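A549 ARE-Fluc cells in 5% FBS OPTI-MEM, 5000 cells/well, rested 2 h then exposed to compounds in concentration-response for 18-24 h at 37 °C. Viability by CellTiter-Fluor fluorescence (Ex 405/Em 525) after 30 min; luciferase luminescence (BugLite, 15 min, RT) read afterwards.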
ATXN2 expr inh = ATXN2 expression inhibition. Potency, µM (highest dose often 57 µM), without a hit: at the top dose activity change, negative = inhibition, most hits filed as inhibitors. actives 0.72% (n = 360,000). HEK-293 ATXN2-luciferase reporter, luminescence, 24 h. AID 1745845; also: % is scaled to controls: 0 for no effect and ±100 for the full control effect; nearly all actives have a fitted effect of over 55% in size
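qHTS (up to 57 uM final) was run with 24 h compound exposure of reporter cells at 37 °C. Each well was multiplexed: SteadyGlo luminescence measured ATXN2-luciferase expression after a fluorogenic Gly-Phe-AFC viability readout (25 uM final).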
* marks the source's active call; other numbers are inactive results; i = inactive; ? = inconclusive; / = no result shown; ! = not active in a repeat; [ ] = another dose, or the depositor's remark. An excerpt weighted towards active compounds, which were near 2.9% of everything screened. Calls follow the shape of the dose curve; as a rule, active = well fitted curve in the direction sought with a large enough effect; inconclusive = small, poorly fitted or top-dose-only effect, or another doubt; inactive = no such curve, though single readings can be large; an effect the other way counts as inactive or inconclusive. Potency is read from the fitted curve at half-maximal effect.

SMILES | Nrf2 ARE act | ATXN viability | Nrf2 block | A549 tox | ATXN2 expr inh
COc1cc(NCCCCC(C)N)c2nccc(C)c2c1 (configuration not stated) | -6.0% | ? | / | / | /
Cc1cc(C)n2nc(-c3ccccc3)cc2n1 | 8.91µM* | i | ? | 8.9% | 67.0%[11.3 µM]
CCC(C)Oc1ccc(C(=O)Nc2ccc(CN3CCOCC3)cc2)cc1 (configuration not stated) | 0.2% | i | 23.1µM* | -19.7% | -14.2%
COc1c(C)cc(NS(=O)(=O)c2ccc3c(c2)OCCO3)cc1C | 5.9% | i | 23.1µM* | -10.2% | -22.1%
CCN(C(=O)CN1C(=O)S/C(=C\c2cccc(Cl)c2)C1=O)C1CCS(=O)(=O)C1 (configuration not stated) | 11.2µM* | ? | -15.9% | 0.4% | -7.3%
CC1(C)S[C@@H]2[C@H](NC(=O)C(C(=O)Oc3ccc4c(c3)CCC4)c3ccccc3)C(=O)N2[C@H]1C(=O)O (some centres not stated) | / | i | / | / | /
CCCCCCN1C=C/C(=C\C=C(C#N)C#N)c2ccccc21 | -0.8% | / | 18.4µM* | 6.51µM* | ?
CCN(CC)S(=O)(=O)c1ccc(NC2CCCc3ccccc32)nc1 (configuration not stated) | 0.8% | i | 14.6µM* | -13.0% | -1.3%
O=C(COc1ccccc1Cl)NCCNC(=O)c1cccnc1 | -0.3% | i | -9.9% | 4.1% | 0.4%
Cc1cc(C)n(-c2nc(Nc3ccccc3C(F)(F)F)nc(-n3nc(C)cc3C)n2)n1 | -3.6% | ? | / | ? | 22.4µM*
COc1cccc(CNC(=O)Cc2c(C(=O)O)c(C)cn2C)c1 | 0.2% | i | / | 8.9% | 11.4%
Cc1ccc(CC(=O)Nc2c(C(=O)N3CCN(c4ccccc4F)CC3)oc3ccccc23)cc1 | 0.5% | / | ? | 1.0% | /
CCC(COC)Oc1cc(NCc2ccccc2)c2ncn(C(C)C)c2c1 (configuration not stated) | -5.0% | 22.4µM* | 18.4µM* | ? | -3.1%
COc1ccc(-c2nc(SCC(=O)NC3CCCC3)c(-c3ccc(F)cc3)[nH]2)cc1 | 5.2% | / | 16.4µM* | -21.4% | /
O=C(Nc1ccc(C(=O)N2CCCc3ccccc32)cc1)c1cccs1 | 0.2% | ? | 20.6µM* | ? | -0.3%
CN(C)CC(CCC(CN(C)C)C(=O)c1ccccc1)C(=O)c1ccccc1 (configuration not stated) | ? | 7.52µM* | 18.4µM* | ? | 7.52µM*
CN(C)CCNC(=O)CN1N=C(c2ccccc2)CCC1=O | 0.1% | / | / | 0.4% | /
COc1ccc(-c2nc(Cn3c(SCc4ccc(F)cc4)nc4cccnc43)c(C)o2)cc1 | -0.4% | / | 18.4µM* | ? | /
O[C@H]1CN(Cc2cccs2)[C@@H](c2ccccc2)C[C@@H]1n1cc(-c2ccc(F)cc2)nn1 | -0.3% | ? | / | / | ?
Cc1ccccc1Nc1nc(C#N)nc(NC2CCCC2)n1 | / | / | 9.2µM* | -18.4% | /
Fc1ccc(C(c2ccc(F)cc2)N2CCNCC2)cc1 | / | i | / | / | -11.1%
NC(=O)c1ccsc1NC(=O)c1ccc(S(=O)(=O)N2CCCc3ccccc32)cc1 | -3.8% | ? | 18.4µM* | ? | ?
CC1Cc2cc(S(=O)(=O)N3CCN(c4ccccc4F)CC3)ccc2N1C(=O)C1CC1 (configuration not stated) | -0.5% | i | 14.6µM* | -8.4% | ?
COC(=O)c1cnc(Nc2nc(C(N)c3ccccc3Cl)cs2)nc1C(F)(F)F (configuration not stated) | -2.0% | 25.1µM* | / | / | ?
NCCCn1c(C(=O)c2cc(Cl)c(N)c(Cl)c2)c2ccc([N+](=O)[O-])cc2[n+]1[O-] | ? | 10µM* | 156.8% | 18.4µM* | ?
SMILES | Nrf2 ARE act | ATXN viability | Nrf2 block | A549 tox | ATXN2 expr inh
COc1cccc(-n2c(SC)nnc2C2CCN(Cc3cccc(OC)c3O)CC2)c1 | / | i | / | / | /
CCCn1c(N/N=C\C=C\c2ccccc2)nc2c1c(=O)[nH]c(=O)n2C | 9.9% | i | 9.2µM* | 0.0% | /
COc1ccc(-c2nc(-c3ccc(NC(=O)c4ccc(Br)o4)cc3)no2)cc1OC | 4.1% | 17.8µM* | / | -13.7% | ?
Cc1cc(Cl)c(S(N)(=O)=O)cc1OCC(=O)NC1CCCCC1 | 0.0% | i | -3.9% | 3.3% | -0.7%
O=C(Nc1ccc(F)cc1)c1ccc(-n2cnc3cccnc32)cc1 | -0.3% | i | ? | -0.5% | 6.0%
CCC(C)[C@H](N)c1nnc(SCc2ccc(Cl)c(Cl)c2)o1 (some centres not stated) | 5.7% | i | -5.3% | -4.0% | -11.5%
Cc1ccccc1C1(CC(=O)N2CC3(C)CC2CC(C)(C)C3)CC(=O)N(Cc2cccnc2)C1=O (configuration not stated) | / | i | / | / | /
CCc1ccc(NC(=O)c2cnc(N3CCN(c4ccccn4)CC3)c3ccccc23)cc1 | 0.1% | ? | 11.6µM* | ? | -6.2%[11.3 µM]
COc1cc(OC)c(N(C)C(=O)CSc2c3c(nc4ccc(Cl)cc24)CCCC3)cc1Cl | ? | / | -22.9% | 7.7% | /
Nc1nc(Sc2ccc([N+](=O)[O-])c3nonc23)c2[nH]cnc2n1 | ? | / | ? | ? | 14.1µM*
O=C(Nc1ccc(C(=O)OCc2cc(=O)n3c4c(sc3n2)CCCC4)cc1)c1ccc(F)cc1 | -1.2% | / | / | -9.4% | /
CCCCCCN1C[C@@H](n2cc(-c3ccc(F)cc3)nn2)[C@H](O)C[C@@H]1c1ccc(Cl)cc1 | -0.1% | 17.8µM* | / | / | ?
Cc1ccc(-n2ncc3c(SCc4cccnc4)ncnc32)c(C)c1 | 2.7% | i | 4.11µM* | -19.8% | 51.1%
COc1cc(OC)cc(C(=O)Nc2ccc(-c3nc4cc(C(C)C)ccc4o3)cc2)c1 | 13.8% | ? | 14.6µM* | -4.2% | -18.0%
Cc1ccc(NC(=O)c2ccc(=O)[nH]n2)cc1C | 3.3% | i | ? | -5.6% | 51.5%
COc1ccc(C(=O)Nc2ccc(N3CCN(C)CC3)cc2)cc1 | 5.7% | ? | ? | 6.9% | /
CC(C)COc1ccc(C(=O)Nc2sc3c(c2C(=O)O)CC(C)(C)OC3)cc1 | -0.1% | i | 5.8µM* | ? | -3.9%
CCCCNc1c(-c2cccc(-c3cc(C(C)=O)cs3)c2)nc2ccc(C)cn12 | -2.6% | 15.8µM* | ? | ? | ?
C#CCN(C[C@@H]1[C@@H](OC(=O)NCC2CCCCC2)[C@@H](OC(=O)NCC2CCCCC2)Cn2c(=O)ccc(=O)n21)S(=O)(=O)c1ccc(C)cc1 | ? | 3.55µM* | / | / | 3.55µM*
CCN1CCN(Cc2ccc(NC(=O)c3ccc(C)c(/C=C/c4cnc(Nc5cc(N6CCNCC6)nc(C)n5)cn4)c3)cc2C(F)(F)F)CC1 | -6.3% | i | 18.4µM* | ? | 12.6µM*!

Source: PubChem (National Center for Advancing Translational Sciences (NCATS))
